In the library only some 5% were active in any assay of this set; here they are far more common.
EBI2 antag: EBI2 receptor antagonists, beta-arrestin recruitment, primary screen, cell-based, luminescence, 7a,25-OHC stimulation, uHTS; G-protein coupled receptor 183 (Homo sapiens), P32249; 7a,25-OHC stimulated; inhibition, % at 5 µM; 360,000 tested, 0.81% active; AID 651636, 2012; in the data active = inhibition above about 38%;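 also: enzyme fragment complementation signal reports receptor beta-arrestin coupling in cells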
Target sequence (P32249 whole entry, looked up, the tested form may be a part): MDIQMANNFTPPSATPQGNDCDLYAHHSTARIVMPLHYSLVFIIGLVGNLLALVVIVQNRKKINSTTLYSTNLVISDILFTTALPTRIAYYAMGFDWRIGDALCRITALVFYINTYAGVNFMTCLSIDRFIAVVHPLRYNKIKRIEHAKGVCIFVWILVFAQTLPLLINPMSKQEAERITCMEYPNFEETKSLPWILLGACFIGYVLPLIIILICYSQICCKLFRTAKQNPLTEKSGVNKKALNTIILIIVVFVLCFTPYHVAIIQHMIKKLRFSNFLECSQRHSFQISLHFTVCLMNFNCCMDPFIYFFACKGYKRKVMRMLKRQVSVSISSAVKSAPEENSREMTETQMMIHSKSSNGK
SENP8 block-1: human SENP8 protease inhibitors, primary screen, biochemical, fluorescence, Nedd8 protein substrate, uHTS; Sentrin-specific protease 8 (Homo sapiens), Q96LD8; recombinant SENP8; inhibition, % at 20 µM; 360,000 tested, 0.64% active; AID 602440, 2012; in the data active = inhibition mostly above about 40%, no sharp cut-off; inactive = mostly below about 27%
AHR act: AHR activators, primary screen, cell-based, luminescence, luciferase reporter, human | AHR-responsive luciferase reporter cells | activation, % at 5 µM | 320,000 tested, 2.5% active; in the data active = activation above about 47%
SENP7 block: SENP7 protease inhibitors, primary screen, biochemical, luminescence, uHTS. recombinant SENP7, Z-RLRGG-aminoluciferin luminescence, 40 min. inhibition, % at 5 µM. 330,000 tested, 1.5% active. AID 434973, 2010. Sentrin-specific protease 7 (Homo sapiens), Q9BQF6;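 active = inhibition above about 50% at the single test dose, limit read from the data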
SENP6 block: SENP6 protease inhibitors, primary screen, biochemical, luminescence, uHTS. inhibition, % at 10 µM. Sentrin-specific protease 6 (Homo sapiens), Q9GZR1. 330,000 tested, 1.8% active. Recombinant SENP6 catalytic domain, aminoluciferin luminescence;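 active = inhibition above about 50% at the single tested dose, limit read from the data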
SENP8 block-2: SENP8 protease inhibitors, primary screen, biochemical, luminescence; inhibition, % at 10 µM; Sentrin-specific protease 8 (Homo sapiens), Q96LD8; 330,000 tested, 1.2% active; purified SENP8, Z-RLRGG-aminoluciferin cleavage; in the data active = inhibition above about 50%
EBI2 conf: EBI2 antagonist hit retest, beta-arrestin, confirmation, cell-based, single concentration, luminescence, 7a,25-OHC stimulation. shares compounds with EBI2 antag. 7a,25-OHC antagonism. inhibition, % at 5 µM. 2,400 tested, 29% active;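 active = inhibition of at least 50%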
EBI2 ag: EBI2 agonist activity of antagonist hits, confirmation, counter-screen for EBI2 antagonist project, cell-based, single concentration, agonist mode, luminescence; AID 652000, 2013; EBI2-expressing cells, 60 min; 0% vehicle, 100% 7α,25-dihydroxycholesterol control; 2,400 tested, under 10 active; shares compounds with EBI2 antag; activation, % at 5 µM;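 active = activation of at least 50%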
bGal cs: E. coli beta-galactosidase enzyme inhibition, confirmation, counter-screen for EBI2 antagonist project, biochemical, luminescence, single concentration | shares compounds with EBI2 antag | purified beta-galactosidase, luminescent Galacton Star, 15 min | inhibition, % at 5 µM | 2,400 tested, 1% active | AID 652176, 2013;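 active = replicate-average signal at least 3 plate SD below neutral wells, shown as high inhibition, flagging enzyme-inhibiting false positives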;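 also: higher means stronger loss of beta-gal luminescence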
Numbers stand for hits.

`CC(=O)N/N=C(/c1ccccc1)C(O)c1ccccc1` (stereo unspecified) gave EBI2 antag inactive, SENP8 block-1 inactive, SENP7 block inactive, SENP6 block inactive and SENP8 block-2 inactive.
`O=C(O)c1ccc(-c2ccc(Cl)cc2Cl)o1` gave EBI2 antag inactive, SENP8 block-1 inactive, AHR act inactive, SENP7 block inactive, SENP6 block inactive and SENP8 block-2 inactive.
`OC1CCN(c2c3c(nc4cc(-c5ccc(Cl)cc5)nn24)CCC3)CC1` gave EBI2 antag 44, SENP8 block-1 inactive, AHR act inactive, SENP7 block inactive, SENP6 block inactive, SENP8 block-2 inactive, EBI2 conf inactive, EBI2 ag inactive and bGal cs inactive.
`COc1ccc(N2CCN(C(=O)COc3ncnc4ccccc34)CC2)cc1` gave EBI2 antag inactive, SENP8 block-1 inactive, AHR act inactive, SENP7 block inactive, SENP6 block inactive and SENP8 block-2 inactive.
Screening COCCN1C(=O)c2ccccc2C1c1nc2ccccc2[nH]1 (stereo unspecified) returned EBI2 antag inactive and SENP8 block-1 inactive.
For CC(C)C[C@@H](CN1CCC[C@@H]1CN1C(=S)NC[C@@H]1Cc1ccccc1)N1C[C@H](Cc2ccc(O)cc2)N(CC2CCCCCC2)C1=S the results were EBI2 antag 58, SENP8 block-1 inactive, EBI2 conf inactive, EBI2 ag inactive and bGal cs inactive.
COc1ccc(N2CCN(c3nc(-c4cccs4)nc4ccccc34)CC2)cc1 was read as EBI2 antag 63, SENP8 block-1 inactive, AHR act inactive, SENP7 block inactive, SENP6 block inactive, SENP8 block-2 inactive, EBI2 conf inactive, EBI2 ag inactive and bGal cs inactive.
COc1ccc(-c2noc(CCC(=O)N3CCN(c4cccc(F)c4)CC3)n2)cc1 was read as EBI2 antag inactive, SENP8 block-1 inactive and SENP7 block inactive.
`N#C/C(=C/c1ccc(N2CCCCC2)o1)c1cccc(F)c1` gave EBI2 antag inactive, SENP8 block-1 inactive, AHR act inactive, SENP7 block inactive, SENP6 block inactive and SENP8 block-2 inactive.
Screening COc1ccc([C@H]2C[C@H](O)[C@@H](n3cc(C4CC4)nn3)CN2C(=O)c2cccs2)cc1 returned EBI2 antag inactive and SENP8 block-1 inactive.
For CN(C)c1nc(C=C(C#N)C#N)c(Cl)n1-c1ccc(F)cc1 the results were EBI2 antag inactive and SENP8 block-1 inactive.
COc1cc2c(cc1OC)C(c1ccc(-c3ccc(Cl)cc3Cl)o1)=NCC2 was read as EBI2 antag 74, SENP8 block-1 inactive, AHR act inactive, SENP7 block inactive, SENP6 block inactive, SENP8 block-2 inactive, EBI2 conf 66, EBI2 ag inactive and bGal cs inactive.

Source: PubChem (several laboratories)
